From PubChem BioAssay (EPA / NIEHS) come the findings set out here.

The source made the active and inactive calls. Rule for the calls: active = hit-call score of the fitted dose curve at least 0.9, where 1 is the maximum; inconclusive = response in the unintended direction; inactive = score below 0.9.

For the test, the system named is DIO2 (gene 1734). Briefly: CCTE_GLTED_hDIO2: CCTE's human Deiodinase 2 (DIO2) Inhibition Assay, Great Lakes Toxicology and Ecology Division (GLTED) Lab (AID 2284050). The gist of the method:
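hDIO2 enzyme + test chem, 3 h → free iodide from substrate; step 2: Sandell-Kolthoff (Ce IV reduction by As, iodide-catalysed), spectrophotometric read. Triplicate plates; DMSO = baseline.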
Turning to `c1ccc2cc3c(ccc4ccccc43)cc2c1`, the half-maximal activity concentration (AC50) is 70 µM (active).

Regarding `CCCCCCCCCCCCc1ccccc1S(=O)(=O)O`, the AC50 was 72.2 µM (active).

With `CCC(=C(c1ccc(O)cc1)c1ccc(OCCN(C)C)cc1)c1ccccc1`, the half-maximal activity concentration (AC50) was 35.2 µM (active). Under `NC(=O)N(O)[C@@H]1C=C[C@H](Oc2cccc(Oc3ccc(F)cc3)c2)C1` stands 36.5 µM (active); under `CCCCCCCCCCCCCC[N+](C)(C)C`, 24.7 µM (active); under `CCCCCCCCCCCCN1CCCC1=O`, 138 µM (active). Under `CC(=O)NC1(c2cccc(F)c2)CCN(CC[C@@]2(c3ccc(Cl)c(Cl)c3)CN(c3ccccc3)C(=O)CO2)CC1` stands 82.6 µM (active); under `CN1CCN(c2ccccc2/C=C2\SCCN(c3ccc(Cl)c(Cl)c3)C2=O)CC1`, 104 µM (active); under `Cc1oc(-c2ccccc2)nc1CCOc1ccc(C[C@H](Nc2ccccc2C(=O)c2ccccc2)C(=O)O)cc1`, 46.1 µM (active). Under `CC1=C(/C=C/C(C)=C/C=C/C(C)=C/C(=O)O)C(C)(C)CCC1` stands 60.4 µM (active); under `CC(C)(C)c1ccc(O)c(C(C)(C)C)c1`, 159 µM (active). For the molecule `ClC1=C(Cl)C(Cl)(Cl)C(Cl)=C1Cl`, the AC50 is 23.9 µM (active).

One may read the AC50 as the concentration giving half of the maximal activity seen.
